Sfp PPTase inh – Sfp phosphopantetheinyl transferase inhibition. hit rate 3.5% among 310,000. Q9F4F7. Biochemical Sfp PPTase activity, qHTS. Potency, µM, without a hit: largest response in the series, negative = inhibition, usual class: inhibitors. AID 1490;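 further: the enzyme is Sfp with the accession as filed and its product quenches rhodamine fluorescence; 0% = enzyme reaction without inhibitor and -100% = no enzyme wells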
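Reaction rates are the 30-min fluorescence difference (ex 525, em 598 nm) in wells containing 15 nM Sfp, 5 uM rhodamine-CoA and 12.5 uM BHQ-2-YbbR at pH 7.6 with 10 mM MgCl2.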
BAZ2B inh – BAZ2B (human) inhibition | Q9UIF8 | AlphaScreen BAZ2B-H3K14Ac peptide displacement | Potency, µM (top dose mostly 114 µM), without a hit: at the top dose activity change, negative = inhibition, most hits filed as inhibitors | hit rate 4.4% among 360,000 | AID 504333; further: on the % scale 0 is the no-effect control and ±100 the full control effect; nearly all actives have a fitted effect of over 60% in size
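BAZ2B 50 nM plus b-H3(5-23)K14Ac 50 nM, PBS pH 7.4/0.01% Tween-20, 30 min RT; compound added (max 110 uM), 30 min RT; streptavidin donor/Ni-chelate acceptor beads 10 ug/mL final, 20 min dark; AlphaScreen read.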
JMJD2A Tudor inh – inhibitors of human JMJD2A Tudor domain; O75164; AlphaScreen JMJD2A-Tudor / H3K4me3 peptide binding; Potency, µM (doses to about 114 µM), inactives show at the top dose activity change, negative = inhibition, usual class: inhibitors; hit rate 4.4% among 390,000; further: on the % scale 0 is the no-effect control and ±100 the full control effect; nearly all actives have a fitted effect of over 50% in size
Target sequence (O75164 whole entry, looked up, the tested form may be a part): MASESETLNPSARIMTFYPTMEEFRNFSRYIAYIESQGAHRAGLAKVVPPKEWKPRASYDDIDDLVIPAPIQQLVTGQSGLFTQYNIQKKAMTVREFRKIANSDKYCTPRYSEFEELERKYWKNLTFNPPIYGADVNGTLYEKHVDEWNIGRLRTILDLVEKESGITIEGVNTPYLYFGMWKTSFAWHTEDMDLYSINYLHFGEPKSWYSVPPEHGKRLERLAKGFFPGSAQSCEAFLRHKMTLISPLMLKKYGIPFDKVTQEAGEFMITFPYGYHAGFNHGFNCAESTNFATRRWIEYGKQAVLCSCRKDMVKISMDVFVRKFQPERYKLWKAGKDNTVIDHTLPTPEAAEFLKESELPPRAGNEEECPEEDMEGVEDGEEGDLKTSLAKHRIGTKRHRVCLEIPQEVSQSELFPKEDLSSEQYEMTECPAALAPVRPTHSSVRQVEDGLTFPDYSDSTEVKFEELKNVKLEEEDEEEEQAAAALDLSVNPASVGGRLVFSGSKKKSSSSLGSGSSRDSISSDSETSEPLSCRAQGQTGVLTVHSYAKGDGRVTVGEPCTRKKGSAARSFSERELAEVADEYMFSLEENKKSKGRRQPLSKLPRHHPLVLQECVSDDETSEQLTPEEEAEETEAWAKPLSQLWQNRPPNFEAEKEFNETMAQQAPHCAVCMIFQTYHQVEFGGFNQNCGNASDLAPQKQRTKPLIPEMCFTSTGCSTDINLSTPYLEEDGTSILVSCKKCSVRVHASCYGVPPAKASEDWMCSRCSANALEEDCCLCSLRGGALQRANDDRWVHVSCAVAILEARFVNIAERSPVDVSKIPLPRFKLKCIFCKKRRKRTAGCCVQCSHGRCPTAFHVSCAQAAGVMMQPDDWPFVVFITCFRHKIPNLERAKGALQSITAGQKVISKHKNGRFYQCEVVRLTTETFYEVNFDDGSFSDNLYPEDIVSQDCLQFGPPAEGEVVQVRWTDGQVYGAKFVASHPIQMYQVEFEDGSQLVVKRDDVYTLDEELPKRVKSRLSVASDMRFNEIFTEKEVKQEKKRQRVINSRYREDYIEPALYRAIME
HP1b chromo inh – blocks HP1-beta chromodomain binding to methylated histone tails; AID 540317; AlphaScreen HP1-beta / biotin-H3K9me3 peptide binding; hit rate 0.56% among 390,000; Potency, µM (top dose mostly 114 µM), for inactives: top-dose activity change, negative = inhibition, hits mostly inhibitors; further: nearly all actives have a fitted effect of over 70% in size
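HP1-beta protein (50 nM final) preincubated 30 min at room temperature with biotinylated H3(1-18)K9me3 peptide (50 nM) in PBS pH 7.4, 0.01% Tween-20, then compound added for 30 min. AlphaScreen streptavidin donor/nickel chelate acceptor beads (10 ug/mL final), 30 min dark, luminescence read.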
G9a inh – blocks human histone lysine methyltransferase G9a; G9a H3K9 monomethylation, AlphaScreen, 2 h; Potency, µM (doses to about 102 µM), inactives show at the highest dose activity, negative = inhibition, usual class: inhibitors; hit rate 8.8% among 350,000; AID 504332; further: on the % scale 0 is the no-effect control and ±100 the full control effect; nearly all actives have a fitted effect of over 75% in size
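Quantitative HTS format: methyltransferase activity on a biotin-tagged H3K9 peptide is measured by AlphaScreen, using a rabbit anti-monomethyl-H3K9 antibody with streptavidin donor and anti-IgG acceptor beads. Final levels are 20 nM enzyme, 500 nM peptide, 20 uM SAM; 2 h RT.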
The depositor's hits bear a star; [ ] = dose if it differs, or a comment. In the library only some 12% were active in any assay of this set; here they are far more common. The call rests on the fitted dose curve; in most records, active means well fitted curve in the direction sought with a large enough effect; inconclusive means small, poorly fitted or top-dose-only effect, or another doubt; inactive means no such curve, though single readings can be large; an effect the other way counts as inactive or inconclusive. Potency means the concentration at half of the fitted maximal effect.

`Cc1cc(NC(=O)CON=C(N)CC(=O)Nc2ccccc2Cl)ccc1Br` gave BAZ2B inh -29%, JMJD2A Tudor inh -18%, HP1b chromo inh 28% and G9a inh -27%.
CCN1C/C(=C\c2cc(OC)c(OC)c(OC)c2)C2=NN(c3ccccc3)C(c3cc(OC)c(OC)c(OC)c3)C2C1 (stereo not drawn) was read as JMJD2A Tudor inh -14% and HP1b chromo inh 31%.
Screening S=c1[nH]nc(-c2ccc3ccccc3n2)n1-c1ccccc1 returned Sfp PPTase inh -5%, BAZ2B inh -1%, JMJD2A Tudor inh inconclusive, HP1b chromo inh 27% and G9a inh 1.6µM*.
For O=C(c1cc(COc2ccc3ncccc3c2)on1)N1CCCC1 the results were Sfp PPTase inh 9%, BAZ2B inh 0%, JMJD2A Tudor inh -9%, HP1b chromo inh 14% and G9a inh 10%.
For Cc1nn(Cc2ccc(C(=O)Nc3nccs3)cc2)c(C)c1Cl the results were Sfp PPTase inh -24%, BAZ2B inh -1%, JMJD2A Tudor inh -28%, HP1b chromo inh 32% and G9a inh 45µM*.
Screening Cc1cc(OCC(=O)N2CCC[C@@H]2C(=O)O)c2c(C)c(C)c(=O)oc2c1 returned Sfp PPTase inh 16%, BAZ2B inh -29%, JMJD2A Tudor inh -19%, HP1b chromo inh 28% and G9a inh -6%.
Cc1ccc(/C=N\NC(=O)C2CC(=O)N(c3ccccc3)C2)o1 (stereo not drawn) was read as Sfp PPTase inh 3%, BAZ2B inh -17%, JMJD2A Tudor inh -16%, HP1b chromo inh 8% and G9a inh inconclusive.
`Cc1cc(=O)[nH]c2nnc(-c3ccc(Br)cc3)n12` gave Sfp PPTase inh -12%, BAZ2B inh -9%, JMJD2A Tudor inh -1%, HP1b chromo inh 29% and G9a inh -8%.
Screening Nc1ccc(N=Nc2ccccc2)c2cccnc12 returned Sfp PPTase inh -22%, BAZ2B inh 7.9µM*, JMJD2A Tudor inh 32µM*, HP1b chromo inh 16µM* and G9a inh 13µM*.
For Cc1ccccc1C(=O)Nc1ccc2nc(Nc3cccc(C(F)(F)F)c3)cc(C)c2c1 the results were BAZ2B inh -3%, JMJD2A Tudor inh -14%, HP1b chromo inh 25% and G9a inh 2%[59 µM].
`CCNC(=O)CCSc1nc(C)cc(C)n1` gave Sfp PPTase inh 32µM*, BAZ2B inh 0%, JMJD2A Tudor inh inconclusive, HP1b chromo inh 10% and G9a inh 3.5µM*.
`O=S(=O)(Nc1cc(Sc2cccc3cccnc23)c(O)c2ccccc12)c1ccc(F)cc1` gave Sfp PPTase inh 10µM*, BAZ2B inh inconclusive, JMJD2A Tudor inh 18µM*, HP1b chromo inh 18µM* and G9a inh 2µM*.
`Cc1ccc(C(C(=O)NC(C)(C)C)N(CC2CCCO2)C(=O)CCC(=O)Nc2ccccn2)cc1` (stereo not drawn) gave Sfp PPTase inh 11%, BAZ2B inh -11%, JMJD2A Tudor inh -2%, HP1b chromo inh 27% and G9a inh 2%.
For Brc1ccc(C2=Nn3c(nnc3-c3cccnc3)SC2)s1 the results were Sfp PPTase inh -1%, BAZ2B inh 0%, JMJD2A Tudor inh 50µM*, HP1b chromo inh 34% and G9a inh 18%[12.7 µM].
For COc1ccc2cc(/C=C/C(=O)c3ccco3)c(Cl)nc2c1 the results were Sfp PPTase inh -6%, BAZ2B inh 3% and G9a inh 50µM*.
CCn1c(CC(=O)Nc2cccc(Cl)c2Cl)nnc1SCCOc1ccc(OC)cc1 was read as Sfp PPTase inh 4%, BAZ2B inh -7%, JMJD2A Tudor inh inconclusive, HP1b chromo inh 26% and G9a inh 25µM*.
O=C(OCC#CCSc1nnc(-c2cccc3ccccc23)o1)c1cccc(C(F)(F)F)c1 was read as JMJD2A Tudor inh 19%.
Screening O=C(NCc1n[nH]c(=S)n1-c1ccc(F)cc1)c1ccc(S(=O)(=O)N2CCCC2)cc1 returned Sfp PPTase inh -28%, BAZ2B inh -3%, JMJD2A Tudor inh 28µM*, HP1b chromo inh 19% and G9a inh inconclusive.
`COCCn1nnnc1C(c1ccc2ncccc2c1)N1CCc2ccccc21` (stereo not drawn) gave Sfp PPTase inh 12%, BAZ2B inh -36%, JMJD2A Tudor inh -23%, HP1b chromo inh 11% and G9a inh 50µM*.
For Cc1noc(-c2ccccc2OCC(=O)Nc2ccccc2[N+](=O)[O-])n1 the results were BAZ2B inh -24%, JMJD2A Tudor inh -25%, HP1b chromo inh 34% and G9a inh inconclusive.
`COc1cc(-c2nn3c(-c4ccccc4)nnc3s2)cc(OC)c1OC` gave Sfp PPTase inh -4%, BAZ2B inh 1%, JMJD2A Tudor inh -21%, HP1b chromo inh 23% and G9a inh 45µM*.
For COCc1nnc(NC(=O)c2cccc(NC(=O)c3ccccc3)c2)s1 the results were Sfp PPTase inh inconclusive, BAZ2B inh -16%, JMJD2A Tudor inh -8% and HP1b chromo inh 6%.
Screening Brc1ccc(OCCCCCN2CCOCC2)cc1 returned Sfp PPTase inh -16%, BAZ2B inh 35µM*, JMJD2A Tudor inh 3.2µM*, HP1b chromo inh -25% and G9a inh 3.2µM*.
Screening CC1(C)CC(N2CCN(CCO)CC2)=CC(=S)N1 returned Sfp PPTase inh 50µM*, BAZ2B inh -23%, JMJD2A Tudor inh -3%, HP1b chromo inh 37% and G9a inh inconclusive.
Screening COc1ccc(C/C(C)=N/NC(=S)Nc2ccccc2F)cc1 returned Sfp PPTase inh -13%, BAZ2B inh -6%, JMJD2A Tudor inh inconclusive, HP1b chromo inh inconclusive and G9a inh inconclusive.
c1ccc(CNc2oc(-c3ccccc3)nc2-c2ccccc2)cc1 was read as Sfp PPTase inh -12%.
Screening CCn1ncc(/C=N\NC(=O)c2ccc3c(c2)c(C)c(C)n3Cc2ccccc2)c1C returned Sfp PPTase inh -13%, BAZ2B inh inconclusive, JMJD2A Tudor inh inconclusive, HP1b chromo inh -8% and G9a inh -13%[12.7 µM].
Screening O=C(Nc1ccccc1O)c1cccc(S(=O)(=O)Nc2ccccc2O)c1 returned JMJD2A Tudor inh -16% and HP1b chromo inh 9%.
CCOC(=O)Cc1cc(=O)n(-c2nc3ccccc3s2)[nH]1 was read as Sfp PPTase inh -21%, BAZ2B inh 0%, JMJD2A Tudor inh -32%, HP1b chromo inh 14% and G9a inh 32µM*.
Screening CC(C)CC(C(=O)Nc1oc(-c2ccco2)c(-c2ccco2)c1C#N)N1C(=O)c2ccccc2C1=O (stereo not drawn) returned Sfp PPTase inh 40µM*, BAZ2B inh 32µM*, JMJD2A Tudor inh inconclusive, HP1b chromo inh -25% and G9a inh 22µM*.
